According to PMC7862700, “An all-to-all approach to the identification of sequence-specific readers for epigenetic DNA modifications on cytosine”:

What was measured:
Test in all cases: DAPPL (digital affinity profiling via proximity ligation, sequencing); 10 mM Tris-HCl pH 7.5, 50 mM NaCl, 1 mM DTT, 4% glycerol, room temperature, 30 min; GST-TFs on glutathione beads, 16-mer random dsDNA library, 0.1% formaldehyde crosslink after washing; high values mean tight binding
FLI1 = target: T1, FLI1 (Homo sapiens, UniProt Q01543 1-452); conditions: protein: recombinant; tags: N-terminal GST; dsDNA, one strand shown
T1 sequence: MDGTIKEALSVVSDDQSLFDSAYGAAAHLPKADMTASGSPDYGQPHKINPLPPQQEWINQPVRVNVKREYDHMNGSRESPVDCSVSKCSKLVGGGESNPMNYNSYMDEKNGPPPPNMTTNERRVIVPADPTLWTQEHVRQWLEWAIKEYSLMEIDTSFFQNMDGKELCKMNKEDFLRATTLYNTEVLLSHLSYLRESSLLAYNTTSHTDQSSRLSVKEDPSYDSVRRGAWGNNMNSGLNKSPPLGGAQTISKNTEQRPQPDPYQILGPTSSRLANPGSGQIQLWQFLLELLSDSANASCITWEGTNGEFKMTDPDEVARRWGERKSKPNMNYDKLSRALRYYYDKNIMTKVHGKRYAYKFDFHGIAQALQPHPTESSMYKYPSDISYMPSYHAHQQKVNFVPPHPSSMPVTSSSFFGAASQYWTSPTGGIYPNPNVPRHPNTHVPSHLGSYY
Summary of the method: (§1)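 Beads coated with glutathione captured GST-fused human transcription factors that had been expressed in yeast, and the factors were then given DNA barcodes and pooled with a tag-only sample. The pools were incubated with 200 nmole of a random double-stranded 16-mer DNA library in Tris/NaCl/DTT/glycerol buffer for 30 min at room temperature, washed, crosslinked with 0.1% formaldehyde and proximity-ligated with BsaI/T4 ligase at 37 °C for 1 h. PCR amplification and Illumina NextSeq500 sequencing came last. Binding signal is each hexamer's read frequency for a factor divided by its frequency for the tag-only sample.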

ELK1 = target: T2, ELK1 (Homo sapiens, UniProt P19419 1-428); conditions: protein: recombinant; tags: N-terminal GST; dsDNA, one strand shown
T2 sequence: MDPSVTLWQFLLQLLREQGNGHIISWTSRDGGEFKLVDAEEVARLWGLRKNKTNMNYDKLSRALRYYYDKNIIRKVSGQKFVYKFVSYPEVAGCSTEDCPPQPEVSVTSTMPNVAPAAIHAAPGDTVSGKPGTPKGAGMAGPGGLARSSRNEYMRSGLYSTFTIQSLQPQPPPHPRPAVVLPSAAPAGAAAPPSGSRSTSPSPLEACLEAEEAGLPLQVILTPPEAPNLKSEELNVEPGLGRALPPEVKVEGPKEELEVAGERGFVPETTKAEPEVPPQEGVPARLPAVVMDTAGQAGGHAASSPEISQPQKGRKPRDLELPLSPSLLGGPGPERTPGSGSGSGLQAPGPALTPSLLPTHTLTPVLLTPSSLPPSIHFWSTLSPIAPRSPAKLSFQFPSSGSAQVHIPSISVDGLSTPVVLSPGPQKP
Summary of the method: as §1

GABPA = target: T3, GABPA (Homo sapiens, UniProt Q06546 1-454); conditions: protein: recombinant; tags: N-terminal GST; dsDNA, one strand shown
T3 sequence: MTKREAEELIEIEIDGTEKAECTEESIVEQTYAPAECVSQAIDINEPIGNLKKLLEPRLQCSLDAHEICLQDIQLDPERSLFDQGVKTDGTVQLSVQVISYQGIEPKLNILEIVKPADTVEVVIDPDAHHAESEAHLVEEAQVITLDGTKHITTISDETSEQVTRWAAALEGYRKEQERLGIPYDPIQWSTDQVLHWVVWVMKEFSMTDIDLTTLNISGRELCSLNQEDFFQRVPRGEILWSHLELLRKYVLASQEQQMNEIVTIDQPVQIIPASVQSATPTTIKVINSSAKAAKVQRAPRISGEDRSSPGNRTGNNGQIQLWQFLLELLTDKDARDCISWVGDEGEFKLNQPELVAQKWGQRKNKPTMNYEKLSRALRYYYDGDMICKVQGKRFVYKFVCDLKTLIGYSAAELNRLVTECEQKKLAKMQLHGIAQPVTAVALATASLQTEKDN
Summary of the method: as §1

ERG = target: T4, ERG (Homo sapiens, UniProt P11308 1-479); conditions: protein: recombinant; tags: N-terminal GST; dsDNA, one strand shown
T4 sequence: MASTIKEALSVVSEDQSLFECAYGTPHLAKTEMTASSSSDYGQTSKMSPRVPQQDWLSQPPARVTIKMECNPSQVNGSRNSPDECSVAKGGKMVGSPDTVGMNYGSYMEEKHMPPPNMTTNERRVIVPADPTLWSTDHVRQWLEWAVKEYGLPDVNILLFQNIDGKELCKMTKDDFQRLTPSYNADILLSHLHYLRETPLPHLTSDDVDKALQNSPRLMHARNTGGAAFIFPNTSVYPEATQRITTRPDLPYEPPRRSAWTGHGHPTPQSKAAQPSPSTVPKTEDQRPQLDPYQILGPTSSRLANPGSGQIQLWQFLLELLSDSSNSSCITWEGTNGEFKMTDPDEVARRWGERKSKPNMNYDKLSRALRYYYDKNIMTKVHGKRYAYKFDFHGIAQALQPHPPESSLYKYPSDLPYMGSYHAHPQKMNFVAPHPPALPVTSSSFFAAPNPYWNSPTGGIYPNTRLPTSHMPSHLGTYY
Summary of the method: as §1

ELF1 = ELF1 (Homo sapiens, UniProt P32519 1-619); conditions: protein: recombinant; tags: N-terminal GST; dsDNA, one strand shown
Chain of ELF1 (P32519 whole entry): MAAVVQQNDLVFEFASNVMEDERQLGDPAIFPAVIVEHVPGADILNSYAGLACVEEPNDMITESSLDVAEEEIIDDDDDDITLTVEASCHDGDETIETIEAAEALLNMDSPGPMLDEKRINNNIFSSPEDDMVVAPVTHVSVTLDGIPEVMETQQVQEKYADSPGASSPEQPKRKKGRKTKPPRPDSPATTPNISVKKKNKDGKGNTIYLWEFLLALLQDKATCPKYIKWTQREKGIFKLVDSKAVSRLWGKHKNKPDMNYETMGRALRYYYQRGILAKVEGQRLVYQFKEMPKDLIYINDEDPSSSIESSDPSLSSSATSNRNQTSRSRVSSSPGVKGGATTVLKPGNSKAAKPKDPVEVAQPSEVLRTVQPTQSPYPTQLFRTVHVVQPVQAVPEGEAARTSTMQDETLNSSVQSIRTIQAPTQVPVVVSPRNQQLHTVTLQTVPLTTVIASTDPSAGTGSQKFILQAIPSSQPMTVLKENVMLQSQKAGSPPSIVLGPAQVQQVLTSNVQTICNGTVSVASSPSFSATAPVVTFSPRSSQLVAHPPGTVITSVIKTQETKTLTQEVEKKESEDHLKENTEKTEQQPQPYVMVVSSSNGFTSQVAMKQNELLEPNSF
Summary of the method: as §1

EHF = target: T5, EHF (Homo sapiens, UniProt Q9NZC4 1-300); conditions: protein: recombinant; tags: N-terminal GST; dsDNA, one strand shown
T5 sequence: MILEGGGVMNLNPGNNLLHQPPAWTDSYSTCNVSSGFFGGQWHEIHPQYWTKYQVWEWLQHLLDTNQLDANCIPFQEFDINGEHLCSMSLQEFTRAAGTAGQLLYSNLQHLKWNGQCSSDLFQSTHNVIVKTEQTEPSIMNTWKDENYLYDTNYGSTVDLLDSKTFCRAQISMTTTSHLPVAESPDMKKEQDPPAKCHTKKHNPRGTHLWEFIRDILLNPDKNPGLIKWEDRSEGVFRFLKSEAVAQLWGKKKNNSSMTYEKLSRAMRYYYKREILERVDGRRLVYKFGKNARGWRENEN
Summary of the method: as §1

SPI1 = SPI1 (Homo sapiens, UniProt P17947 1-270); conditions: protein: recombinant; tags: N-terminal GST; dsDNA, one strand shown
Summary of the method: as §1

SPIB = SPIB (Homo sapiens, UniProt Q01892 1-262); conditions: protein: recombinant; tags: N-terminal GST; dsDNA, one strand shown
Chain of SPIB (Q01892 whole entry): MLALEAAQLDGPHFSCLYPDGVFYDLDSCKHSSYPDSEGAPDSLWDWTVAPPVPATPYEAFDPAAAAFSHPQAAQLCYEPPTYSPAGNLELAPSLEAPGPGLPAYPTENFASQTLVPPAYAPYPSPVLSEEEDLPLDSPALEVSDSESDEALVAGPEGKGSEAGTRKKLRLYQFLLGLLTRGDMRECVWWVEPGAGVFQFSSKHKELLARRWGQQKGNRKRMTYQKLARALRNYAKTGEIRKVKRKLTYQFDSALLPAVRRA
Summary of the method: as §1

FEV = target: T6, FEV (Homo sapiens, UniProt Q99581 1-238); conditions: protein: recombinant; tags: N-terminal GST; dsDNA, one strand shown
T6 sequence: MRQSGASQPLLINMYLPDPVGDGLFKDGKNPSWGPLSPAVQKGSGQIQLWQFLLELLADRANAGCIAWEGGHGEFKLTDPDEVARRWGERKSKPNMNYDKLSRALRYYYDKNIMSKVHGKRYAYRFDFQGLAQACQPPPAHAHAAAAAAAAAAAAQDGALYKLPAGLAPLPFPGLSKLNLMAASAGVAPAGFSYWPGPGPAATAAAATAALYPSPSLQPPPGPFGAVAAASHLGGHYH
Summary of the method: as §1

ETV5 = ETV5 (Homo sapiens, UniProt P41161 1-510); conditions: protein: recombinant; tags: N-terminal GST; dsDNA, one strand shown
Chain of ETV5 (P41161 whole entry): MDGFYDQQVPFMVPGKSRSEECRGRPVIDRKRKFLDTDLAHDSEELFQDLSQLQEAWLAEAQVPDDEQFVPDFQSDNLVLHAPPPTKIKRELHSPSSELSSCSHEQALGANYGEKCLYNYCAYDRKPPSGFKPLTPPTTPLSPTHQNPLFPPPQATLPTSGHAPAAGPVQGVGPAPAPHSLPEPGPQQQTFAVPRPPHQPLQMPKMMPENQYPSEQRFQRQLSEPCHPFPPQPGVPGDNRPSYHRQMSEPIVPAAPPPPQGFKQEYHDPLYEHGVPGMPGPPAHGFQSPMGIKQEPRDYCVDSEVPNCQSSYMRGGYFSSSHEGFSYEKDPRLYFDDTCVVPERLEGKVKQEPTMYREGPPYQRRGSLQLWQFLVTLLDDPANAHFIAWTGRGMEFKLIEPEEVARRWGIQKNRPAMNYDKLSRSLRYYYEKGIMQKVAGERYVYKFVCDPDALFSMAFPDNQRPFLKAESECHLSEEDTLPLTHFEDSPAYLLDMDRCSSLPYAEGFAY
Summary of the method: as §1

HSF1 = HSF1 (Homo sapiens, UniProt Q00613 1-529); conditions: protein: recombinant; tags: N-terminal GST; chain copies: 3; dsDNA, one strand shown
Chain of HSF1 (Q00613 whole entry): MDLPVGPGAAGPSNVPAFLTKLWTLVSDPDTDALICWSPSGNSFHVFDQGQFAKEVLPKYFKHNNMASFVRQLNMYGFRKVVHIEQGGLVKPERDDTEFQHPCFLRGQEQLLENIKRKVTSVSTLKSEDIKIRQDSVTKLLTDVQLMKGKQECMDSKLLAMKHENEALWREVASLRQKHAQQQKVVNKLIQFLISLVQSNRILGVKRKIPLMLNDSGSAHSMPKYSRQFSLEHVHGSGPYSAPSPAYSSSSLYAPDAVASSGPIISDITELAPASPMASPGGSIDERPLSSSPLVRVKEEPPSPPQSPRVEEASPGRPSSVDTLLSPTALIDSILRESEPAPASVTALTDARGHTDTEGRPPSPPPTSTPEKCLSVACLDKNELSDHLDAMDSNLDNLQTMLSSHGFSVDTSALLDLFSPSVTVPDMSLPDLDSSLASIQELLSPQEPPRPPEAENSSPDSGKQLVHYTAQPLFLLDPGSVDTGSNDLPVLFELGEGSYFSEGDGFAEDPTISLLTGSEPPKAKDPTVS
Summary of the method: as §1

SPIC = target: T7, SPIC (Homo sapiens, UniProt Q8N5J4 1-248); conditions: protein: recombinant; tags: N-terminal GST; dsDNA, one strand shown
T7 sequence: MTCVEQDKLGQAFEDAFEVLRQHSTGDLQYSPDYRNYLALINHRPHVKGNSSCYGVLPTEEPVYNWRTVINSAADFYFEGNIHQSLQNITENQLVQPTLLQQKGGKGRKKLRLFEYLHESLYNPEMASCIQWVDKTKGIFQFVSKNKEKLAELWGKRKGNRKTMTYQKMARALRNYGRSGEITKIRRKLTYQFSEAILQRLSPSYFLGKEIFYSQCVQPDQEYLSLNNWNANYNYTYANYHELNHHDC
Summary of the method: as §1

ELF4 = ELF4 (Homo sapiens, UniProt Q99607 1-663); conditions: protein: recombinant; tags: N-terminal GST; dsDNA, one strand shown
Chain of ELF4 (Q99607 whole entry): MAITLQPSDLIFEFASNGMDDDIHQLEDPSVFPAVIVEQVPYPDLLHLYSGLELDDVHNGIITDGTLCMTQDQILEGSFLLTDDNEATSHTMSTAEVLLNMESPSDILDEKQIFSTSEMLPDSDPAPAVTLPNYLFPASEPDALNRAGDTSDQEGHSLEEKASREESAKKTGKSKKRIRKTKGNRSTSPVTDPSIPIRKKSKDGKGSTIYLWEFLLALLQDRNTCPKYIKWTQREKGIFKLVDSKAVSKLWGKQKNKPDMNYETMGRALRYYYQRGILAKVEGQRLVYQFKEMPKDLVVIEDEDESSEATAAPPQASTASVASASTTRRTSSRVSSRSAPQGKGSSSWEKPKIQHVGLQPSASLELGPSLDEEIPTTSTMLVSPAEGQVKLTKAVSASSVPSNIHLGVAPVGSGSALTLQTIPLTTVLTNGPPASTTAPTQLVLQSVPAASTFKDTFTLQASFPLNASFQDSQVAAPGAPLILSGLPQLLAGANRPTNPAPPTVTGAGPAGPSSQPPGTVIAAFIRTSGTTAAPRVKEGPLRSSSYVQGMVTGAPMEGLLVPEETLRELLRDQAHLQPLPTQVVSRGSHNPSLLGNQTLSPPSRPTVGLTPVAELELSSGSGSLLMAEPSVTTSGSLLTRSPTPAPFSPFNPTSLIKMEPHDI
Summary of the method: as §1

ELK4 = target: T8, ELK4 (Homo sapiens, UniProt P28324-2 1-405); conditions: protein: recombinant; tags: N-terminal GST; dsDNA, one strand shown
T8 sequence: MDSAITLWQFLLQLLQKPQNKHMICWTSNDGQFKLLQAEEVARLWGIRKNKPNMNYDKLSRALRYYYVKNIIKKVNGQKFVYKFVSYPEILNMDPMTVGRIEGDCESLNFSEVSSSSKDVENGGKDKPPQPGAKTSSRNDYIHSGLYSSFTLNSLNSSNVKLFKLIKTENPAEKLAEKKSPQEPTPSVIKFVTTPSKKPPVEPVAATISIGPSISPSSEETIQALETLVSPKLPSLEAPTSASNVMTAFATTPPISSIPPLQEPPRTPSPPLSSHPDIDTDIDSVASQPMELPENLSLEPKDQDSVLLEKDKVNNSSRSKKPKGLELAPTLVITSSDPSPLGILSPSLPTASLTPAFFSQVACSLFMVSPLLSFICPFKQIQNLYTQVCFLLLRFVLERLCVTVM
Summary of the method: as §1

ETV2 = target: T9, ETV2 (Homo sapiens, UniProt O00321 1-342); conditions: protein: recombinant; tags: N-terminal GST; dsDNA, one strand shown
T9 sequence: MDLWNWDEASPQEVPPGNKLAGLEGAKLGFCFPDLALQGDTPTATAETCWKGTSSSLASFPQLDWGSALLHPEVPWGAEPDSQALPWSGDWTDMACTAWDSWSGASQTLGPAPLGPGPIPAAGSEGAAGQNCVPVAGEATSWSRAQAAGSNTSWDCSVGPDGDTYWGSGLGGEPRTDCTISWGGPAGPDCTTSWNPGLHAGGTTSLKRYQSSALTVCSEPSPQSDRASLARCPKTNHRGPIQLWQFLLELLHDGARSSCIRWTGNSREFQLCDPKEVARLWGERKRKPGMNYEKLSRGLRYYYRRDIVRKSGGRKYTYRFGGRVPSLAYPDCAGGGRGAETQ
Summary of the method: as §1

ELF3 = target: T10, ELF3 (Homo sapiens, UniProt P78545 1-371); conditions: protein: recombinant; tags: N-terminal GST; dsDNA, one strand shown
T10 sequence: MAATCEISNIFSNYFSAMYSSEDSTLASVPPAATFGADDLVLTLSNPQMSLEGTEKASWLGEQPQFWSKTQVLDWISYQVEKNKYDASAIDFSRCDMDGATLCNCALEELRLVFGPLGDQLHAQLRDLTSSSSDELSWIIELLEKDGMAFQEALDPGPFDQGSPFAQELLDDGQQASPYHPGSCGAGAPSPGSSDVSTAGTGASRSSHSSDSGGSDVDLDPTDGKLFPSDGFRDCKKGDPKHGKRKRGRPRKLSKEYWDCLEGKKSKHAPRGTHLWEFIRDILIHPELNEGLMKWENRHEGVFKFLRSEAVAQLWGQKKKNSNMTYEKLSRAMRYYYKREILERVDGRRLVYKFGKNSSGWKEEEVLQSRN
Summary of the method: as §1

CRX = CRX (Homo sapiens, UniProt O43186 1-299); conditions: protein: recombinant; tags: N-terminal GST; dsDNA, one strand shown
Chain of CRX (O43186 whole entry): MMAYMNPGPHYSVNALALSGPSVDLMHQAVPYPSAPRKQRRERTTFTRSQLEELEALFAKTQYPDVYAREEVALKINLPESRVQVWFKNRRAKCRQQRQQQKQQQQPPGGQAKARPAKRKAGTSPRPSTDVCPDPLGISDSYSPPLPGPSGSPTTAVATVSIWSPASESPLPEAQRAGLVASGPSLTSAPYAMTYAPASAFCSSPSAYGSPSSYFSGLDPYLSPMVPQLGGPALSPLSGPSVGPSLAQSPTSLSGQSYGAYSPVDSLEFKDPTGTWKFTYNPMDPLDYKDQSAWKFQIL
Summary of the method: as §1

ETV1 = ETV1 (Homo sapiens, UniProt P50549 1-477); conditions: protein: recombinant; tags: N-terminal GST; dsDNA, one strand shown
Chain of ETV1 (P50549 whole entry): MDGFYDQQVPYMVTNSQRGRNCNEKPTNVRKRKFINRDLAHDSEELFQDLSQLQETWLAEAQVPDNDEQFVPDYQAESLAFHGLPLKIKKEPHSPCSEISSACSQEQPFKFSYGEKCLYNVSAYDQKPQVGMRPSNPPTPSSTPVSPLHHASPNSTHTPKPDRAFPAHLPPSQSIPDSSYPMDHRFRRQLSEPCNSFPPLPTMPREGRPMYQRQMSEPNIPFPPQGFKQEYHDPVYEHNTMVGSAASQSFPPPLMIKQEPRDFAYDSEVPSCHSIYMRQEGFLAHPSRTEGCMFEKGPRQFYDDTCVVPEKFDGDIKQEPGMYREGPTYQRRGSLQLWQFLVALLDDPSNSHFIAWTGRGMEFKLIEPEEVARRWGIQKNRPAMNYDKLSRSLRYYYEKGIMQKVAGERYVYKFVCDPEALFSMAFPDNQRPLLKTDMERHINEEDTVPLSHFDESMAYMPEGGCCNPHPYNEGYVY
Summary of the method: as §1

**Q.** TCTGTG was tested. Which binding signal (FLI1) did it give?
**A.** 1.17 fold enrichment (6-mer frequency, TF over GST control)

**Q.** What about the binding signal (ELK1) of the same sequence?
**A.** 1.14 fold enrichment (6-mer frequency, TF over GST control)

**Q.** What about the binding signal (GABPA) of the same sequence?
**A.** 1.18 fold enrichment (6-mer frequency, TF over GST control)

**Q.** And the binding signal (ERG)?
**A.** 1.07 fold enrichment (6-mer frequency, TF over GST control)

**Q.** And the binding signal (ELF1)?
**A.** 1.12 fold enrichment (6-mer frequency, TF over GST control)

**Q.** And the binding signal (EHF)?
**A.** 1.13 fold enrichment (6-mer frequency, TF over GST control)

**Q.** What about the binding signal (SPI1) of the same sequence?
**A.** 1.14 fold enrichment (6-mer frequency, TF over GST control)

**Q.** And the binding signal (SPIB)?
**A.** 1.14 fold enrichment (6-mer frequency, TF over GST control)

**Q.** What about the binding signal (FEV) of the same sequence?
**A.** 1.07 fold enrichment (6-mer frequency, TF over GST control)

**Q.** What about the binding signal (ETV5) of the same sequence?
**A.** 1.08 fold enrichment (6-mer frequency, TF over GST control)

**Q.** And the binding signal (HSF1)?
**A.** 1.05 fold enrichment (6-mer frequency, TF over GST control)

**Q.** And the binding signal (SPIC)?
**A.** 1.34 fold enrichment (6-mer frequency, TF over GST control)

**Q.** What about the binding signal (ELF4) of the same sequence?
**A.** 1.2 fold enrichment (6-mer frequency, TF over GST control)

**Q.** And the binding signal (ELK4)?
**A.** 1.21 fold enrichment (6-mer frequency, TF over GST control)

**Q.** And the binding signal (ETV2)?
**A.** 1.1 fold enrichment (6-mer frequency, TF over GST control)

**Q.** What about the binding signal (ELF3) of the same sequence?
**A.** 1.07 fold enrichment (6-mer frequency, TF over GST control)

**Q.** What about the binding signal (CRX) of the same sequence?
**A.** 1.09 fold enrichment (6-mer frequency, TF over GST control)

**Q.** What about the binding signal (ETV1) of the same sequence?
**A.** 1.16 fold enrichment (6-mer frequency, TF over GST control)
